Sampled rows, rich in hits. Any-hit rate of the full collection: about 4.6%.
CF NFkB inh = cystic fibrosis NF-kB activation inhibition | KKLEB NF-kB-GFP reporter, PAF-induced, GFP fluorescence overnight | inhibition, % at 5 µM | hit rate 0.86% among 360,000 | AID 588850;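 active means at least 50% inhibition at 5 µM, scaled per plate between neutral and stimulator controls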;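 further: PAF is a Pseudomonas aeruginosa culture filtrate used as stimulus; plate controls were PAF-stimulated DMSO wells for no effect and unstimulated DMSO wells for full effect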
HIF-2a block = inhibitors of HIF-2a | AID 624352 | inhibition, % at 18.8 µM | 786-0 RCC cells HIF-2a reporter, luciferase luminescence, overnight | hit rate 0.72% among 360,000;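 active means inhibition of the luminescence signal of 40% or more relative to plate controls, in a single-dose primary screen at 18.75 µM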
Mdm2-MdmX inh = human Mdm2/MdmX binding inhibition. O15151+Q00987. SaOS-2 split-luciferase Mdm2/MdmX complementation, luminescence. inhibition, % at 8 µM. hit rate 3% among 330,000. AID 485346;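 active means inhibition of at least 50% at 8 µM in the primary screen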
Peg3 promoter = Peg3 promoter activity inhibition | HeLa PEG-Prom luciferase reporter, luminescence, overnight | inhibition, % at 20 µM | hit rate 1.7% among 360,000 | AID 588405;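 active means inhibition of at least 50% at 20 µM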
ABHD5 PLIN5 PPI = blocks binding of human ABHD5 to perilipin-5 | AID 602281 | inhibition, % at 4 µM | Q00G26+Q8WTS1 | hit rate 0.78% among 360,000 | Split G. princeps luciferase complementation, luminescence, 4 h;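 active means inhibition above the mean inhibition across every tested compound plus 3 SD, cut at about 22% in these data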;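 further: 0% = DMSO only wells and the 100% control is not disclosed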
KKLEB tox = CF airway cell cytotoxicity counter-screen | KKLEB CF airway cells viability, ATPlite luminescence, overnight; hits give low values; cells stimulated with P. aeruginosa culture filtrate | activity change (cytotoxicity), % at 5 µM | hit rate 0.36% among 360,000 | AID 602141;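 active means corrected activity change at or below -50% at 5 µM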
ABHD5-PLIN5 conf = confirmation of human ABHD5-PLIN5 interaction inhibitors | shares compounds with ABHD5 PLIN5 PPI | biochemical ABHD5-PLIN5 interaction, luminescence | AID 651612 | inhibition, % at 4 µM | hit rate 67% among 2,200; in the data active means inhibition above about 23%;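 further: 0% = DMSO vehicle wells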
HNF4 counter = HNF4 split-luciferase signal hit, counter-screen | hit rate 77% among 2,200 | AID 651674 | HNF4 dimerization, luminescence, biochemical | shares compounds with ABHD5 PLIN5 PPI | inhibition, % at 4 µM;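 active means mean inhibition across replicate wells exceeding the computed hit threshold, cut at about 13% in these data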;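 further: light from luciferase halves that rejoin when HNF4 fusion proteins dimerize; 0% = DMSO only wells and the 100% control is not given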
Target sequence (P41235 whole entry, looked up, the tested form may be a part): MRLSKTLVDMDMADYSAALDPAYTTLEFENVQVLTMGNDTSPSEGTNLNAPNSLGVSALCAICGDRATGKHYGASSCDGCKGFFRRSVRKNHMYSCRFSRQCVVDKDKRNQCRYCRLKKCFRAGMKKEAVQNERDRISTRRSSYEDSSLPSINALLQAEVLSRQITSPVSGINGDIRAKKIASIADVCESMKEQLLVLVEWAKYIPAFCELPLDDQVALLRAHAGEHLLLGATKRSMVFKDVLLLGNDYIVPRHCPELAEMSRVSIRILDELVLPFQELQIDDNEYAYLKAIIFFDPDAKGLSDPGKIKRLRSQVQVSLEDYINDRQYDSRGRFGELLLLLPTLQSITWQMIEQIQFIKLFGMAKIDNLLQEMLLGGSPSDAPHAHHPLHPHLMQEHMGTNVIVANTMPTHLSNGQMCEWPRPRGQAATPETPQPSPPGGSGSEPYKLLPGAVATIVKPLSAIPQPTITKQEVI
The depositor's hits bear a star; . = no result given.

SMILES	CF NFkB inh	HIF-2a block	Mdm2-MdmX inh	Peg3 promoter	ABHD5 PLIN5 PPI	KKLEB tox	ABHD5-PLIN5 conf	HNF4 counter
O=c1[nH]cnc2c1N=C(c1cccc([N+](=O)[O-])c1)CC(c1ccccc1)N2 (stereo not drawn)	-13	-8	-4	-11	45*	-18	10	26*
CCn1c(NCc2ccc(N(C)C)cc2)nc2ccccc21	4	-93	-26	-86	15	-9	.	.
CC1CCCCC1NC(=O)c1cccc(NC2=NC3CS(=O)(=O)CC3S2)c1 (stereo not drawn)	-20	1	0	-8	-16	12	.	.
COc1cccc(C(=O)Oc2ccccc2/C=C\C(=O)c2cc3ccccc3o2)c1	-1	-121	.	105*	83*	-13	99*	101*
CC12CCC3C(CCC4CC(O)CCC43C)C1CC(O)C2 (stereo not drawn)	9	5	.	32	5	6	.	.
Nc1ccccc1SSc1ccccc1N	-28	-3	25	-33	60*	4	88*	104*
C#CCN(C[C@@H]1[C@@H](OC(=O)NCc2ccc(OC)c(OC)c2)[C@@H](OC(=O)NCc2ccc(OC)c(OC)c2)Cn2c(=O)ccc(=O)n21)S(=O)(=O)c1ccc(C)cc1	43	33	.	24	46*	-19	62*	21*
CCCCC(=O)NC(c1cccc([N+](=O)[O-])c1)c1ccc2cccnc2c1O (stereo not drawn)	-1	9	.	58*	33*	-22	29*	-2
O=C(CCCn1nnnc1CN1CCOCC1)N1CCC(c2ccc(F)cc2)C1 (stereo not drawn)	18	11	-3	4	-8	0	.	.
CCN(C(=O)CN1C(=O)S/C(=C\C=C\c2ccccc2)C1=O)C1CCS(=O)(=O)C1 (stereo not drawn)	-20	-39	0	-28	56*	20	17	22*
c1ccc(C2=Nn3c(nnc3-c3cccs3)SC2)cc1	-12	-1	4	8	-3	-13	.	.
O=C(O)c1cccc(-n2sc3ccccc3c2=O)c1	-1	-1	-15	-4	109*	10	97*	120*
CCOC(=O)Cc1csc(NC(=O)NC2(C(F)(F)F)Oc3ccc(Cl)cc3O2)n1 (stereo not drawn)	-12	18	28	24	25*	-2	54*	60*
O=C(Cn1sc2ccccc2c1=O)Nc1ccc(Cl)cc1	42	-10	.	2	62*	-10	83*	118*
CCOC(=O)c1ccc(NC(=O)c2nc[nH]c2C(=O)N[C@@H](CC(C)C)C(=O)OC(C)(C)C)cc1	11	13	42	12	2	-8	.	.
CCOc1ccc2[nH]c(=O)c(CN(Cc3ccco3)C(CC)c3nnnn3Cc3ccccc3)cc2c1 (stereo not drawn)	8	14	-1	29	24*	1	11	21*
CN(C)CCOc1ccc(/C(=C(/CCCl)c2ccccc2)c2ccccc2)cc1	21	-8	3	74*	46*	1	75*	35*
O=C1CC(Sc2nnnn2-c2ccccc2)C(=O)N1c1cccc(Cl)c1 (stereo not drawn)	45	40	2	116*	37*	-15	62*	104*
C(=C\c1ccccc1)/CSc1nnc(-c2cnccn2)n1Cc1ccco1	3	9	34	13	37*	11	19	29*
O=Cc1ccc(F)c([B-](F)(F)F)c1	-2	0	.	-8	3	4	.	.
COc1ccccc1C1CC(c2cccs2)=Nc2ccccc2S1 (stereo not drawn)	-11	-119	-30	-29	45*	-19	-5	5
O=C(Cn1sc2ccccc2c1=O)Nc1ccc(F)cc1	28	10	.	10	58*	-23	69*	115*
Cc1ccc(NC(=O)CS(=O)c2ccccc2N)c(C)c1 (stereo not drawn)	-4	-215	-9	-265	4	12	.	.
CN(C)C(=O)CSc1nnc2sc3ccccc3n12	-16	-5	0	1	-5	3	.	.
O=[N+]([O-])c1ccccc1S(=O)(=O)Nc1ccc2c(c1)OCCO2	4	-8	5	8	7	-1	.	.
SMILES	CF NFkB inh	HIF-2a block	Mdm2-MdmX inh	Peg3 promoter	ABHD5 PLIN5 PPI	KKLEB tox	ABHD5-PLIN5 conf	HNF4 counter
CC(=O)Nc1ccc2c(=O)n(-c3ccccc3)sc2c1	33	-96	.	-61	79*	10	69*	117*
O=C(O)c1cccc(S(=O)(=O)Nc2ccc3oc(=O)sc3c2)c1	0	8	0	4	63*	12	-40	42*
CC(=O)Oc1ccc(OC(C)=O)c2c1CC(C)=C(C)C2	9	7	19	3	31*	-8	32*	24*
COc1ccc(CCN2C(=O)CCC2(C)c2nnnn2Cc2ccccc2)cc1OC (stereo not drawn)	.	10	.	.	0	.	.	.
COc1ccc(C(=O)COC(=O)c2cc(C)no2)c(OC)c1	-14	8	-14	-5	1	8	.	.
CCCCC(=O)NC(=S)Nc1nnn(CCC)n1	12	6	25	5	-3	-10	.	.
Cc1ccc(NC(=O)CN2C(=O)N/C(=C/c3ccc(C)o3)C2=O)cc1	9	-3	12	-4	42*	-5	46*	88*
N#C/C(=C/c1cn(-c2ccccc2)nc1-c1cccc(OCc2ccccc2)c1)C(=O)NCCCn1ccnc1	23	13	28	38	17	-18	.	.
COc1ccc(/C(N)=N/OC(=O)Cc2ccc(C)cc2)cc1OC	-3	-115	-56	-22	0	-9	.	.
OC(c1cccc(Cl)c1)c1nc(-c2ccoc2)cs1 (stereo not drawn)	-46	-9	.	7	27*	4	47*	43*
Cc1[nH]c2ccc(C(=O)N3CCN(c4ccccc4Cl)CC3)cc2c1C	19	-5	28	19	-5	-25	.	.
CCOC(=O)CNC(c1ccccc1)c1cc(Br)ccc1NC(=O)CCN1CCOCC1 (stereo not drawn)	18	28	48	22	24*	-11	3	39*
Cc1ccc(C(=O)/C=C/C(=O)O)cc1	8	6	-21	8	93*	-12	95*	106*
CS(=O)(=O)c1nc(-c2ccccc2)cc(C(F)(F)F)n1	95*	94*	-32	104*	63*	-73*	88*	104*

Compound activity: PubChem BioAssay, several laboratories
